Laboratory results reported in the supplement of paper PMC8728848.
The full list was thinned out, with the strongest signals kept by preference.

How the values were obtained:
Experiment in all cases: glycan array binding signal (z-score within array); higher = stronger binding
Conditions in all cases: glycan notation: IUPAC condensed, linker removed
Fuc(a1-2)Gal(b1-3)GalNAc = target: Fuc(a1-2)Gal(b1-3)GalNAc
How it was run: (§1)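 Glycan array data were curated from 3228 arrays in the Consortium for Functional Glycomics database and kept only where the protein sequence was available. Glycan names were converted to IUPAC-condensed notation, and columns mapping to the same glycan were averaged. The binding signal is a within-array Z-score, averaged across arrays of the same protein sequence at different concentrations or buffers and across linkers. Negative Z-scores can be read as non-binding.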

[1] = target: Fuc(a1-2)Gal(b1-3)GlcNAc(b1-2)Man(a1-3)[Fuc(a1-2)Gal(b1-3)GlcNAc(b1-2)Man(a1-6)]Man(b1-4)GlcNAc(b1-4)GlcNAc
How it was run: as §1

[2] = target: Fuc(a1-2)Gal(b1-4)GlcNAc(b1-2)[Fuc(a1-2)Gal(b1-4)GlcNAc(b1-4)]Man(a1-3)[Fuc(a1-2)Gal(b1-4)GlcNAc(b1-2)Man(a1-6)]Man(b1-4)GlcNAc(b1-4)GlcNAc
How it was run: as §1

[3] = target: Fuc(a1-2)[Gal(a1-3)]Gal(b1-4)Glc
How it was run: as §1

[4] = target: Fuc(a1-2)[Gal(a1-3)]Gal(b1-4)GlcNAc(b1-2)Man(a1-3)[Fuc(a1-2)[Gal(a1-3)]Gal(b1-4)GlcNAc(b1-2)Man(a1-6)]Man(b1-4)GlcNAc(b1-4)GlcNAc
How it was run: as §1

[5] = target: Fuc(a1-2)[Gal(a1-3)]Gal(b1-4)[Fuc(a1-3)]GlcNAc
How it was run: as §1

[6] = target: Fuc(a1-2)[GalNAc(a1-3)]Gal(b1-3)GlcNAc(b1-2)Man(a1-3)[Fuc(a1-2)[GalNAc(a1-3)]Gal(b1-3)GlcNAc(b1-2)Man(a1-6)]Man(b1-4)GlcNAc(b1-4)[Fuc(a1-6)]GlcNAc
How it was run: as §1

[7] = target: Fuc(a1-2)[GalNAc(a1-3)]Gal(b1-4)GlcNAc(b1-2)Man(a1-3)[Fuc(a1-2)[GalNAc(a1-3)]Gal(b1-4)GlcNAc(b1-2)Man(a1-6)]Man(b1-4)GlcNAc(b1-4)GlcNAc
How it was run: as §1

[8] = target: Fuc(a1-2)[GalNAc(a1-3)]Gal(b1-4)GlcNAc(b1-3)Gal(b1-4)GlcNAc
How it was run: as §1

[9] = target: Fuc(a1-2)[GalNAc(a1-3)]Gal(b1-4)GlcNAc(b1-3)Gal(b1-4)GlcNAc(b1-3)Gal(b1-4)GlcNAc
How it was run: as §1

[10] = target: Fuc(a1-3)[Gal(b1-4)]GlcNAc(b1-2)Man(a1-6)[Gal(b1-4)GlcNAc(b1-2)Man(a1-3)]Man(b1-4)GlcNAc(b1-4)GlcNAc
How it was run: as §1

Gal(a1-3)Gal = target: Gal(a1-3)Gal
How it was run: as §1

[11] = target: Gal(a1-3)Gal(b1-4)[Fuc(a1-3)]GlcNAc(b1-2)Man(a1-3)[Gal(a1-3)Gal(b1-4)[Fuc(a1-3)]GlcNAc(b1-2)Man(a1-6)]Man(b1-4)GlcNAc(b1-4)GlcNAc
How it was run: as §1

Gal(b1-2)Gal = target: Gal(b1-2)Gal
How it was run: as §1

[12] = target: Gal(b1-3)GalNAc(a1-3)[Fuc(a1-2)]Gal(b1-4)GlcNAc
How it was run: as §1

Gal(b1-3)GlcNAc = target: Gal(b1-3)GlcNAc
How it was run: as §1

[13] = target: Gal(b1-3)GlcNAc(b1-2)Man(a1-3)[Gal(b1-3)GlcNAc(b1-2)Man(a1-6)]Man(b1-4)GlcNAc(b1-4)[Fuc(a1-6)]GlcNAc
How it was run: as §1

[14] = target: Gal(b1-3)GlcNAc(b1-3)Gal(b1-4)Glc
How it was run: as §1

[15] = target: Gal(b1-3)GlcNAc(b1-3)GalNAc
How it was run: as §1

Gal(b1-4)Gal = target: Gal(b1-4)Gal
How it was run: as §1

[16] = target: Gal(b1-4)GlcNAc(b1-2)Man(a1-3)[Man(a1-6)]Man(b1-4)GlcNAc(b1-4)GlcNAc
How it was run: as §1

[17] = target: Gal(b1-4)GlcNAc(b1-2)[Gal(b1-4)GlcNAc(b1-6)]Man(a1-6)[GlcNAc(b1-4)][Gal(b1-4)GlcNAc(b1-2)Man(a1-3)]Man(b1-4)GlcNAc(b1-4)GlcNAc
How it was run: as §1

[18] = target: Gal(b1-4)GlcNAc(b1-3)Gal(b1-3)GlcNAc
How it was run: as §1

[19] = target: Gal(b1-4)GlcNAc(b1-3)Gal(b1-4)Glc
How it was run: as §1

Gal3S6S(b1-4)GlcNAc6S = target: Gal3S6S(b1-4)GlcNAc6S
How it was run: as §1

Gal6S(b1-4)Glc6S = target: Gal6S(b1-4)Glc6S
How it was run: as §1

Gal6S(b1-4)GlcNAc = target: Gal6S(b1-4)GlcNAc
How it was run: as §1

GalNAc6S(b1-4)GlcNAc = target: GalNAc6S(b1-4)GlcNAc
How it was run: as §1

[20] = target: Glc(a1-6)Glc(a1-6)Glc(a1-6)Glc
How it was run: as §1

Glc(b1-4)Glc = target: Glc(b1-4)Glc
How it was run: as §1

Glc(b1-6)Glc = target: Glc(b1-6)Glc
How it was run: as §1

GlcA(b1-3)Gal = target: GlcA(b1-3)Gal
How it was run: as §1

[21] = target: GlcNAc(b1-3)[GlcNAc(b1-4)][GlcNAc(b1-6)]GlcNAc
How it was run: as §1

[22] = target: GlcNAc6S(b1-3)Gal(b1-4)GlcNAc
How it was run: as §1

[23] = target: Man(a1-3)[Man(a1-6)]Man(a1-6)[Man(a1-2)Man(a1-3)]Man(b1-4)GlcNAc(b1-4)GlcNAc
How it was run: as §1

[24] = target: Man(a1-3)[Man(a1-6)]Man(a1-6)[Man(a1-3)]Man
How it was run: as §1

[25] = target: Man(a1-3)[Man(a1-6)]Man(a1-6)[Man(a1-3)]Man(b1-4)GlcNAc(b1-4)GlcNAc
How it was run: as §1

[26] = target: Neu5Ac(a2-3)Gal(b1-3)GlcNAc6S
How it was run: as §1

[27] = target: Neu5Ac(a2-3)Gal(b1-4)GlcNAc(b1-2)Man(a1-3)[GlcNAc(b1-2)Man(b1-4)GlcNAc(b1-2)Man(a1-6)]Man(b1-4)GlcNAc(b1-4)GlcNAc
How it was run: as §1

[28] = target: Neu5Ac(a2-3)Gal(b1-4)GlcNAc(b1-2)Man(a1-3)[Neu5Ac(a2-6)Gal(b1-4)GlcNAc(b1-2)Man(a1-6)]Man(b1-4)GlcNAc(b1-4)GlcNAc
How it was run: as §1

[29] = target: Neu5Ac(a2-3)Gal(b1-4)GlcNAc(b1-3)Gal(b1-4)GlcNAc
How it was run: as §1

[30] = target: Neu5Ac(a2-3)Gal(b1-4)[Fuc(a1-3)]GlcNAc(b1-3)Gal
How it was run: as §1

[31] = target: Neu5Ac(a2-3)Gal(b1-4)[Fuc(a1-3)]GlcNAc6S
How it was run: as §1

Neu5Ac(a2-3)GalNAc = target: Neu5Ac(a2-3)GalNAc
How it was run: as §1

[32] = target: Neu5Ac(a2-6)Gal(b1-4)GlcNAc(b1-2)Man(a1-3)[Gal(b1-4)GlcNAc(b1-2)Man(a1-6)]Man(b1-4)GlcNAc(b1-4)GlcNAc
How it was run: as §1

[33] = target: Neu5Ac(a2-8)Neu5Ac(a2-8)Neu5Ac(a2-3)[GalNAc(b1-4)]Gal(b1-4)Glc
How it was run: as §1

[34] = target: Neu5Gc(a2-3)Gal(b1-3)[Fuc(a1-4)]GlcNAc
How it was run: as §1

[35] = target: Neu5Gc(b2-6)Gal(b1-4)GlcNAc
How it was run: as §1

B1: Gal 8 (Homo sapiens), O00214_1 (protein)
chain: MMLSLNNLQNIIYNPVIPFVGTIPDQLDPGTLIVIRGHVPSDADRFQVDLQNGSSMKPRADVAFHFNPRFKRAGCIVCNTLINEKWGREEITYDTPFKREKSFEIVIMVLKDKFQVAVNGKHTLLYGHRIGPEKIDTLGIYGKVNIHSIGFSFSSDLQSTQASSLELTEISRENVPKSGTPQLRLPFAARLNTPMGPGRTVVVKGEVNANAKSFNVDLLAGKSKDIALHLNPRLNIKAFVRNSFLQESWGEEERNITSFPFSPGMYFEMIIYCDVREFKVAVNGVHSLEYKHRFKELSSIDTLEINGDIHLLEVRSW
Fuc(a1-2)Gal(b1-3)GalNAc
  glycan array binding signal (z-score): -0.23
[1]
  glycan array binding signal (z-score): 0.466
[2]
  glycan array binding signal (z-score): -1.24
[3]
  glycan array binding signal (z-score): 3.1
[4]
  glycan array binding signal (z-score): 2.33
[5]
  glycan array binding signal (z-score): -0.143
[6]
  glycan array binding signal (z-score): 1.73
[7]
  glycan array binding signal (z-score): 2.14
[8]
  glycan array binding signal (z-score): 2.58
[9]
  glycan array binding signal (z-score): 2.31
[10]
  glycan array binding signal (z-score): -0.273
Gal(a1-3)Gal
  glycan array binding signal (z-score): -0.252
[11]
  glycan array binding signal (z-score): -0.137
Gal(b1-2)Gal
  glycan array binding signal (z-score): -0.201
[12]
  glycan array binding signal (z-score): 2.17
Gal(b1-3)GlcNAc
  glycan array binding signal (z-score): -0.167
[13]
  glycan array binding signal (z-score): -0.63
[14]
  glycan array binding signal (z-score): 0.084
[15]
  glycan array binding signal (z-score): -0.235
Gal(b1-4)Gal
  glycan array binding signal (z-score): -0.099
[16]
  glycan array binding signal (z-score): 0.003
[17]
  glycan array binding signal (z-score): -0.251
[18]
  glycan array binding signal (z-score): 1.38
[19]
  glycan array binding signal (z-score): 2.32
Gal3S6S(b1-4)GlcNAc6S
  glycan array binding signal (z-score): -0.201
Gal6S(b1-4)Glc6S
  glycan array binding signal (z-score): -0.094
Gal6S(b1-4)GlcNAc
  glycan array binding signal (z-score): -0.172
GalNAc6S(b1-4)GlcNAc
  glycan array binding signal (z-score): -0.215
[20]
  glycan array binding signal (z-score): -0.23
Glc(b1-4)Glc
  glycan array binding signal (z-score): 0.078
Glc(b1-6)Glc
  glycan array binding signal (z-score): -0.234
GlcA(b1-3)Gal
  glycan array binding signal (z-score): -0.219
[21]
  glycan array binding signal (z-score): -0.227
[22]
  glycan array binding signal (z-score): -0.585
[23]
  glycan array binding signal (z-score): 2.31
[24]
  glycan array binding signal (z-score): -0.195
[25]
  glycan array binding signal (z-score): -0.16
[26]
  glycan array binding signal (z-score): 2.19
[27]
  glycan array binding signal (z-score): -0.189
[28]
  glycan array binding signal (z-score): -0.225
[29]
  glycan array binding signal (z-score): -0.244
[30]
  glycan array binding signal (z-score): -0.243
[31]
  glycan array binding signal (z-score): -0.235
Neu5Ac(a2-3)GalNAc
  glycan array binding signal (z-score): -0.201
[32]
  glycan array binding signal (z-score): -0.254
[33]
  glycan array binding signal (z-score): 0.35
[34]
  glycan array binding signal (z-score): -0.233
[35]
  glycan array binding signal (z-score): -0.219
